Screening results: PubChem, National Center for Advancing Translational Sciences (NCATS)
Gal4-VP16 FLuc – Gal4-VP16 reporter inhibition counter-screen | Drosophila S2 Gal4-VP16 UAS-luciferase, luminescence, 20 h | Potency, µM (series often up to 53.6 µM), for inactives: top-dose activity, negative = inhibition, hits mostly inhibitors | hit rate 3.5% among 310,000;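 note: Gal4-VP16 expression switched on by copper sulfate through the metallothionein promoter; nearly all actives have a fitted effect of over 50% in size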
ELG1 repair inh – inhibitors of ELG1-dependent DNA repair in HEK293T cells; hit rate 2.3% among 330,000; AID 504467; Potency, µM (doses to about 46.1 µM), for inactives: at the highest dose activity change, negative = inhibition, actives largely listed as inhibitors; HEK293T ELG1-luciferase reporter, luminescence, 16 h; DNA damage induced by 5-fluorouridine; note: nearly all actives have a fitted effect of over 55% in size
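Reporter activity after DNA damage by 5-fluorouridine is monitored. Compound-treated cells incubate 16 hr at 37 °C, then ONE-Glo is added for 30 min before luminescence reading.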
RORg inh – inhibitors of mouse ROR gamma transcriptional activity; Drosophila S2 Gal4-RORgamma UAS-luciferase reporter, 20 h; Potency, µM (doses to about 53.6 µM), inactives show at the highest dose activity change, negative = inhibition, hits mostly inhibitors; hit rate 5.4% among 310,000; AID 2551; note: nearly all actives have a fitted effect of over 60% in size
Target sequence (P51450 whole entry, looked up, the tested form may be a part): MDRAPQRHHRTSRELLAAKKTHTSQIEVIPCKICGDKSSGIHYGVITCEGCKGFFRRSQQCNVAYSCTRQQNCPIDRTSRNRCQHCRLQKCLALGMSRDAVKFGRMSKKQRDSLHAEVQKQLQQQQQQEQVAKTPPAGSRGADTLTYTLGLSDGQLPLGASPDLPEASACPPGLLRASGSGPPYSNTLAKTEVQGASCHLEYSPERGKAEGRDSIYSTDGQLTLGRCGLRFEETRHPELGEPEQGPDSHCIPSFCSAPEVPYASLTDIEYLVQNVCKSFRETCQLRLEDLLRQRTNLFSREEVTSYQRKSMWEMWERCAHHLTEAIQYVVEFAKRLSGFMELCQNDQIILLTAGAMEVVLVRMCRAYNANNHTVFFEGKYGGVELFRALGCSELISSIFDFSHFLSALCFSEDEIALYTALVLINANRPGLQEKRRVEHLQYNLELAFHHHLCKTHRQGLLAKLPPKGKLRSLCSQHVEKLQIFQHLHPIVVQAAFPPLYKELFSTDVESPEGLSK
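ROR gamma transcriptional activity was tracked as Gal4-UAS luciferase output in stably transfected Drosophila Schneider cells, with compound added 1 hr before 700 uM copper sulfate induction and a 20 hr ambient-temperature incubation.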
TDP1 cell CPT – growth inhibition of DT40 Tdp1-/-;hTDP1 cells with camptothecin (screen for TDP1 inhibitors). chicken DT40 Tdp1-/-;hTDP1 cells + 20 nM CPT, ATP luminescence, 48 h. Potency, µM (doses to about 46.2 µM), inactives show at the top dose activity change, negative = growth inhibition, usual class: inhibitors. hit rate 12% among 420,000; note: nearly all actives have a fitted effect of over 55% in size
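Cell growth measured by CellTiter-Glo luminescence after a minimum 48 h, 37 C compound exposure with 20 nM CPT in Tdp1-knockout DT40 cells stably expressing hTDP1, seeded 400/well; qHTS titration format.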
12-LOX inh – ALOX12 (human) lipoxygenase inhibition | purified 12hLO, xylenol orange hydroperoxide absorbance | AID 1671190 | hit rate 1.1% among 580,000 | P18054 | Potency, µM (top dose mostly 108 µM), inactives show at the highest dose activity change, negative = inhibition, hits mostly inhibitors
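Hydroperoxide product was detected by ferrous iron/xylenol orange as the 573 to 405 nm absorbance ratio. Arachidonic acid at 40 uM (final) was turned over for 30 min at room temperature by 150 nM human 12hLO, pH 7.0 Hepes buffer, after 15 min compound preincubation.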
DT40 TDP1 no CPT – qHTS for Inhibitors of human tyrosyl-DNA phosphodiesterase 1 (TDP1): qHTS in cells in absence of CPT. AID 686978, 2013. Potency, µM (highest dose often 46.2 µM), for the others: top-dose activity change, negative = growth inhibition, usual class: inhibitors. DT40 Tdp1-/- hTDP1 cells, no CPT, ATP luminescence, 48 h. hit rate 15% among 420,000; note: nearly all actives have a fitted effect of over 55% in size
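DT40 Tdp1-/-;hTDP1 cells, no CPT (DMSO vehicle only), 400 cells/well; compounds pin-transferred; ≥48 hr, 37 °C; CellTiter-Glo 30 min RT dark, luminescence read.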
The depositor's hits bear a star; [ ] = dose if it differs, or a comment. Shown are actives, neighbours in structure and some others; about 15% of the full set was active somewhere. Calls come from the whole dose curve; as a rule, active = well fitted curve in the direction sought with a large enough effect; inconclusive = small, poorly fitted or top-dose-only effect, or another doubt; inactive = no such curve, though single readings can be large; an effect the other way counts as inactive or inconclusive. % is set by controls: 0 for no effect and ±100 for the full control effect; potency is the fitted concentration of half-maximal effect.

What do the screens show for `COc1ccc(-c2nc3ccccn3c2NC2CCCCC2)cc1SC1CCCCC1`?
ELG1 repair inh: inconclusive; TDP1 cell CPT: inconclusive; 12-LOX inh: inconclusive; DT40 TDP1 no CPT: 16µM*

How did CC(=O)N1CCN(CC(=O)c2ccc(Br)cc2)CC1 do in these assays?
Gal4-VP16 FLuc: inconclusive; ELG1 repair inh: 0%; RORg inh: -1%; TDP1 cell CPT: -21%; 12-LOX inh: -26%; DT40 TDP1 no CPT: -21%

How did CC(C)Cc1nc2nccc(-c3cccs3)n2n1 do in these assays?
12-LOX inh: 24%

What do the screens show for `Cc1cc(C)cc(NC(=S)Nc2cccc3cnccc23)c1`?
Gal4-VP16 FLuc: inconclusive; ELG1 repair inh: inconclusive; RORg inh: 13µM*; TDP1 cell CPT: -4%; 12-LOX inh: inconclusive; DT40 TDP1 no CPT: inconclusive

Results for CCCCCCCCCCOC(=O)Cn1c(COc2ccc(Cl)cc2)[n+](C)c2ccccc21 ?
Gal4-VP16 FLuc: inconclusive; ELG1 repair inh: -18%; RORg inh: inconclusive; TDP1 cell CPT: 4.1µM*; 12-LOX inh: inconclusive; DT40 TDP1 no CPT: 4.6µM*

What do the screens show for `O=C(CCNS(=O)(=O)c1ccc(OC(F)(F)F)cc1)Nc1cccc(S(=O)(=O)N2CCCC2)c1`?
TDP1 cell CPT: 18µM*; 12-LOX inh: 0%; DT40 TDP1 no CPT: inconclusive

What do the screens show for `CN1CCN(c2ncnc3sc4c(c23)CCN(Cc2ccco2)C4)CC1`?
12-LOX inh: 98%

How did COC(=O)c1cn[nH]c1NC(=S)Nc1ccc(Cl)c(Cl)c1 do in these assays?
Gal4-VP16 FLuc: inconclusive; ELG1 repair inh: inconclusive; RORg inh: inconclusive; TDP1 cell CPT: inconclusive; 12-LOX inh: -22%; DT40 TDP1 no CPT: 25µM*

Results for Nc1nnnn1NCc1ccccc1OCc1ccc(F)cc1 ?
12-LOX inh: 13%

How did CCCCOCCCNC(=O)C[C@@H]1C[C@@]2(C(=O)OC)CCCCC=C2N(CCc2ccc(OC)c(OC)c2)C1=O do in these assays?
TDP1 cell CPT: inconclusive; 12-LOX inh: 18%; DT40 TDP1 no CPT: inconclusive

How did CC(C)N(CCCNC(=O)c1nn(C)c2c1CS(=O)(=O)c1ccccc1-2)Cc1ccccc1 do in these assays?
Gal4-VP16 FLuc: 2%; ELG1 repair inh: 14%; RORg inh: -29%; TDP1 cell CPT: 16µM*; 12-LOX inh: 12%; DT40 TDP1 no CPT: -3%

What do the screens show for `O=C(Nc1cccc(-c2nc3ccccc3o2)c1)c1ccc([N+](=O)[O-])cc1`?
12-LOX inh: 0%

Results for CC(=O)N1CCCc2cc(S(=O)(=O)Nc3cccc(C)c3C)ccc21 ?
Gal4-VP16 FLuc: 9%; ELG1 repair inh: 9%; RORg inh: 29%; TDP1 cell CPT: inconclusive; 12-LOX inh: -1%; DT40 TDP1 no CPT: inconclusive

Results for COc1nc(N)c(C#N)c(-c2ccc(N(C)CCC#N)cc2)c1C#N ?
Gal4-VP16 FLuc: 1%; ELG1 repair inh: 16µM*; RORg inh: 17%; TDP1 cell CPT: 18µM*; 12-LOX inh: inconclusive; DT40 TDP1 no CPT: 7.3µM*

What do the screens show for `C(=Nc1cnc2ccccc2c1)c1ccnc2ccccc12`?
TDP1 cell CPT: 2.8µM*; DT40 TDP1 no CPT: 2.8µM*

Results for CC(C)C1=NOC2(CCN(C(=O)c3ccccc3)C2)C1 (centres undefined) ?
12-LOX inh: 3%[12.5 µM]

What do the screens show for `COC(=O)c1cc2oc(C)cc2n1CC(=O)Nc1ccc(C(C)C)cc1`?
TDP1 cell CPT: 7.3µM*; 12-LOX inh: 7%; DT40 TDP1 no CPT: 21µM*

How did C/C(=C\C(=O)c1ccc(C)cc1)Nc1cccc(O)c1 do in these assays?
Gal4-VP16 FLuc: 3.5µM*; ELG1 repair inh: inconclusive; RORg inh: 6.3µM*; TDP1 cell CPT: 18µM*; 12-LOX inh: -22%; DT40 TDP1 no CPT: inconclusive

Results for Cc1cccc(-c2nnc(SCC(=O)N3c4ccccc4CCc4ccccc43)n2C)c1 ?
Gal4-VP16 FLuc: -2%; ELG1 repair inh: -16%; RORg inh: -1%[10 µM]; TDP1 cell CPT: inconclusive; 12-LOX inh: inconclusive; DT40 TDP1 no CPT: 23µM*

Results for COc1ccc(NS(=O)(=O)c2c(C(=O)N3CCCCCC3)c(C)n(C)c2C)cc1 ?
Gal4-VP16 FLuc: -1%; ELG1 repair inh: 17%; RORg inh: 2%; TDP1 cell CPT: inconclusive; 12-LOX inh: -6%; DT40 TDP1 no CPT: 4%

Results for Cc1cccc(N(C)C(CNS(=O)(=O)c2ccccc2)c2ccccc2)c1 (centres undefined) ?
TDP1 cell CPT: 16µM*; 12-LOX inh: -16%; DT40 TDP1 no CPT: inconclusive

How did CN(C)CCCn1ccnc1C1CCCN(C(=O)N(C)c2ccccc2)C1 (centres undefined) do in these assays?
12-LOX inh: 7%

Results for CC(C)CCNc1nc(C(=O)OC(C)C(=O)NC(=O)NC2CC2)cs1 (centres undefined) ?
12-LOX inh: -27%

How did O=C(CSc1nnc(-c2ccc3c(c2)OCO3)o1)Nc1ncc(C(F)(F)F)cc1Cl do in these assays?
Gal4-VP16 FLuc: inconclusive; ELG1 repair inh: -8%; RORg inh: 4µM*; TDP1 cell CPT: inconclusive; 12-LOX inh: 434%; DT40 TDP1 no CPT: 16µM*

What do the screens show for `Cc1ccc(-n2ncc(C(=O)NCc3ccco3)c2C2CCN(C(=O)OC(C)(C)C)CC2)cc1C`?
TDP1 cell CPT: 16µM*; 12-LOX inh: -4%; DT40 TDP1 no CPT: inconclusive

What do the screens show for `COc1cc(/C=C(\C#N)c2nc3ccccc3n2C)cc(OC)c1OC`?
TDP1 cell CPT: 29µM*; 12-LOX inh: -22%; DT40 TDP1 no CPT: 12µM*

How did N#Cc1cccc(NC(=O)NCCNC(=O)Nc2cccc(C#N)c2)c1 do in these assays?
12-LOX inh: -1%

What do the screens show for `COC(=O)C1=CN(c2ccc(Oc3ccccc3)cc2)C(N)=C(C#N)C1c1ccccc1` (centres undefined)?
TDP1 cell CPT: inconclusive; 12-LOX inh: inconclusive; DT40 TDP1 no CPT: 15µM*
